Compound activity: PubChem, National Center for Advancing Translational Sciences (NCATS)
EPAC1 antagonist – antagonists of human EPAC1; 360,000 compounds, 0.14% hits; EPAC1 GEF assay, Rap1b-BODIPY-GDP exchange fluorescence; O95398; Potency, µM (doses to about 115 µM), for the others: at the highest dose activity change, negative = inhibition, actives largely listed as inhibitors;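 also: plate controls were vehicle for no effect and positive control for full effect; nearly all actives have a fitted effect of over 50% in size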
EPAC2 antag – EPAC2 (human) antagonism; 360,000 compounds, 0.18% hits; Potency, µM (top dose mostly 114 µM), for inactives: at the highest dose activity, negative = inhibition, actives largely listed as inhibitors; Q8WZA2; AID 720708; EPAC2 GEF exchange of Rap1B-BODIPY-GDP, fluorescence; also: % is scaled to controls: 0 for no effect and ±100 for the full control effect; nearly all actives have a fitted effect of over 45% in size
EPAC1 ag – EPAC1 (human) agonism | 360,000 compounds, 0.073% hits | Potency, µM (titrated, usually from 154 µM), for the others: at the highest dose activation, usual class: activators | EPAC1 agonist qHTS, biochemical assay; response scale: 100% = response to 6.5 mM cAMP | O95398; also: nearly all actives have a fitted effect of over 60% in size
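Multi-concentration qHTS readout: loss of Rap1B-bound BODIPY-GDP fluorescence driven by 100 nM EPAC1 with excess GDP (50 uM), monitored kinetically at room temperature; agonist response expressed relative to 6.5 mM cAMP.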
EPAC2 ag – agonists of human EPAC2 (RAPGEF4); Q8WZA2; EPAC2 activation, biochemical qHTS; response scale: 100% = 6.5 mM cAMP response; Potency, µM (top dose mostly 154 µM), inactives show top-dose activation, actives largely listed as activators; 360,000 compounds, 0.079% hits; AID 720711; also: nearly all actives have a fitted effect of over 50% in size
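Guanine nucleotide exchange by EPAC2 is measured as reduced fluorescence of BODIPY-GDP once it is released from 250 nM Rap1B. Plates are read kinetically for 30 min at room temperature; results are scaled to 6.5 mM cAMP.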
* = called active by the depositor; ? = inconclusive. This is a sample that favours compounds with a hit; in the whole collection about 0.38% have one here. Calls follow the shape of the dose curve; as a rule, active = well fitted curve in the direction sought with a large enough effect; inconclusive = small, poorly fitted or top-dose-only effect, or another doubt; inactive = no such curve, though single readings can be large; an effect the other way counts as inactive or inconclusive. Potency is read from the fitted curve at half-maximal effect.

SMILES	EPAC1 antagonist	EPAC2 antag	EPAC1 ag	EPAC2 ag
CCOc1ccc(C=NNc2ccc(S(=O)(=O)Nc3ccccc3C(=O)O)cc2[N+](=O)[O-])cc1OC	-13%	-13%	5%	-5%
COC(=O)c1c(C)c2c(C)cc3ccccn3c-2c1C(=O)OC	2%	11µM*	-6%	-9%
CNc1ccc(/C=C(\CCC(=O)O)c2nc3ccccc3s2)cc1[N+](=O)[O-]	45µM*	-7%	?	5%
Cc1ccc(S(=O)(=O)Nc2ccc3ccccc3c2[N+](=O)[O-])cc1	?	?	1%	-2%
Cc1onc(-c2c(Cl)cccc2Cl)c1COC(=O)c1ccc(Cl)cc1	-11%	3.5µM*	-1%	7%
Cn1c2ccccc2c2cc(/C=N/NC(=O)c3cc(O)ccc3O)ccc21	56µM*	0%	9%	7%
CC(Oc1ccc(Cl)cc1Cl)c1ccn[nH]1 (stereo not drawn)	-16%	45µM*	-6%	12%
CC(=O)Oc1ccccc1C(=O)OCCN=C1NS(=O)(=O)c2ccccc21	-7%	1%	-2%	-2%
CN(C)c1ccc(/C=C(/C(=O)c2ccc(Cl)cc2Cl)n2cncn2)cc1	-13%	-24%	100µM*	45µM*
O=[N+]([O-])c1ccccc1S(=O)(=O)c1ccccc1	7%	-18%	0%	8%
Cn1cnnc1Sc1ccc(/C=C(\CCC(=O)O)c2nc3ccccc3s2)cc1[N+](=O)[O-]	9%	2%	-8%	6%
COc1cc([N+](=O)[O-])ccc1-c1ccc(/C=C2\C(=O)ON=C2c2ccccc2)o1	-12%	50µM*	10%	13%
CCCCc1nc(SCC(=O)N2CCCC2)c2c(=O)n(C)c(=O)n(C)c2n1	12%	1%	5%	7%
O=C1/C(=C\c2ccc(Br)cc2)SC(=S)N1NS(=O)(=O)c1ccccc1	?	18µM*	-5%	-12%
Cc1cccc(NC(=O)CSc2nnc3ccc(-c4cccnc4)nn23)c1	6%	7%	-7%	9%
O=C(OCC(=O)N1CCC(Cc2ccccc2)CC1)c1ccc(O)cc1	-13%	-15%	5%	2%
Cc1ccc(S(=O)(=O)N2[C@@H](c3ccc(Cl)cc3)C(C(=O)O)=CC[C@H]2c2ccc(C(C)C)cc2)cc1	50µM*	?	-13%	-7%
Nc1ncnc2c1nc(Br)n2[C@@H]1O[C@@H]2COP(=O)(O)O[C@H]2[C@H]1O	1.3µM*	2.5µM*	11µM*	?
Cc1cccn2c(=O)c3cc(C#N)c(=NC(=O)c4ccccc4)n(Cc4ccco4)c3nc12	89µM*	?	0%	-7%
CN(Cc1ccc(F)cc1)C(=O)c1cccc(NS(=O)(=O)c2ccccc2)c1	-30%	-11%	4%	-2%
O=C1NC(=O)C(=Cc2ccccc2[N+](=O)[O-])S1	50µM*	79µM*	5%	11%
N#CC1=C(N)SC(N)=C(C#N)C1c1cccc(Oc2ccccc2)c1	-8%	50µM*	17%	6%
CC(=O)Nc1ccc(C=NNc2ccc(S(=O)(=O)Nc3ccccc3C(=O)O)cc2[N+](=O)[O-])cc1	79µM*	50µM*	1%	4%
O=C(Nc1ccc(F)c(Cl)c1)[C@@H]1O[C@H](CO)[C@H](O)[C@H](O)[C@H]1O	-4%	-4%	12%	14%
COc1ccc(-n2c(C)cc(C(=O)CN3C(=O)c4ccccc4C3=O)c2C)cc1	-3%	1%	4%	19%
SMILES	EPAC1 antagonist	EPAC2 antag	EPAC1 ag	EPAC2 ag
Oc1[nH]c2ccccc2c1N=Nc1ccc(F)cc1	93%	102%	-229%	-208%
C[C@H](CO)N1C[C@H](C)[C@@H](CN(C)C(=O)c2ccc3ccn(C)c3c2)OCc2cn(nn2)CCCC1=O	10%	5%	-6%	1%
Cc1ccc2oc(C(=O)N3CCCCCC3)c(C)c2c1	6%	56µM*	4%	9%
COc1ccc(S(=O)(=O)N2CCC[C@H]2C(=O)N2CCC[C@H]2C(=O)NCc2ccccc2)cc1C	20%	47µM*	-10%	1%
C=CCN1C(=O)/C(=C\C=C2\N(C)c3ccccc3C2(C)C)SC1=S	10%	204%	6%	20%
COc1ccccc1/C=C1\SC(=S)N(NS(=O)(=O)c2ccccc2)C1=O	56µM*	?	5%	-5%
Cc1cc2ccccn2c1C(=O)c1cccc([N+](=O)[O-])c1	-2%	?	20%	24%
O=C(O)C1Nc2c(O)cc(Cl)c([N+](=O)[O-])c2C2C=CCC12 (stereo not drawn)	13µM*	-17%	15%	15%
